Assay results from PubChem BioAssay (NCATS).
Results filed as inconclusive are left out. Where a call stands in place of a potency, no number is given. Active and inactive are the calls of the source. Unless noted, calls follow the shape of the dose curve; as a rule, active = well fitted curve in the direction sought with a large enough effect; inconclusive = small, poorly fitted or top-dose-only effect, or another doubt; inactive = no such curve, though single readings can be large; an effect the other way counts as inactive or inconclusive.

Assays:
[1] = target: Ubiquitin carboxyl-terminal hydrolase 1 (Homo sapiens) (UniProt O94782); assay: Inhibitors of USP1/UAF1: Pilot qHTS (AID 504865); also: nearly all actives have a fitted effect of over 35% in size; also: potency is read from the fitted curve at half-maximal effect
Sequence of Ubiquitin carboxyl-terminal hydrolase 1 (Homo sapiens) (O94782 whole entry, looked up): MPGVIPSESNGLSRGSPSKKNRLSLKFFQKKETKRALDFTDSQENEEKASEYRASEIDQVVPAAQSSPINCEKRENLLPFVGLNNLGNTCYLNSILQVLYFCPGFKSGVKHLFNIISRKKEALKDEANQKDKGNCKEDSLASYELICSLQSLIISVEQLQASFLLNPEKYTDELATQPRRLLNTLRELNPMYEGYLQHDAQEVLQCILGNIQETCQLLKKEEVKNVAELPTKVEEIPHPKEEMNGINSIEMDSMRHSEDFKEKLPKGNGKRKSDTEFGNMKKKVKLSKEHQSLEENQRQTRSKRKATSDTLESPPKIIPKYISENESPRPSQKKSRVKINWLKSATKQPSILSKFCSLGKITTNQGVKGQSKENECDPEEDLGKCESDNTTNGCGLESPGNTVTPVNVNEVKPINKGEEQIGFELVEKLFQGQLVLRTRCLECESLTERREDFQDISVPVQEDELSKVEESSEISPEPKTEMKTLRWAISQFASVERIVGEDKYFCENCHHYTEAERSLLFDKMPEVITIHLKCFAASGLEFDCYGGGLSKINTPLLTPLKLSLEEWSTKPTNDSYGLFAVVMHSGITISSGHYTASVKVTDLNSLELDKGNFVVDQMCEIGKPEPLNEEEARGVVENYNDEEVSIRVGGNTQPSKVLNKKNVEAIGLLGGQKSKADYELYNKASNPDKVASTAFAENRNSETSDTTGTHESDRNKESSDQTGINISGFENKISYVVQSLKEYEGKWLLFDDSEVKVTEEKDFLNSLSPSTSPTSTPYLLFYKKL
In short: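 1nM USP1/UAF1 + cpd, 15 min RT; start w/ Ub-Rho 150nM final; kinetic FL 480/540 nm, 6 reads q60 s. Buffer 50mM HEPES pH 7.8, 0.5mM EDTA, 1mM TCEP, 0.01% Tween-20, 0.1 mg/ml BSA.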

[2] = target: Bile acid receptor (Homo sapiens) (UniProt Q96RI1); assay: qHTS assay for small molecule antagonists of farnesoid X receptor signaling (AID 588526; calls by dose curve)
Sequence of Bile acid receptor (Homo sapiens) (Q96RI1 whole entry, looked up): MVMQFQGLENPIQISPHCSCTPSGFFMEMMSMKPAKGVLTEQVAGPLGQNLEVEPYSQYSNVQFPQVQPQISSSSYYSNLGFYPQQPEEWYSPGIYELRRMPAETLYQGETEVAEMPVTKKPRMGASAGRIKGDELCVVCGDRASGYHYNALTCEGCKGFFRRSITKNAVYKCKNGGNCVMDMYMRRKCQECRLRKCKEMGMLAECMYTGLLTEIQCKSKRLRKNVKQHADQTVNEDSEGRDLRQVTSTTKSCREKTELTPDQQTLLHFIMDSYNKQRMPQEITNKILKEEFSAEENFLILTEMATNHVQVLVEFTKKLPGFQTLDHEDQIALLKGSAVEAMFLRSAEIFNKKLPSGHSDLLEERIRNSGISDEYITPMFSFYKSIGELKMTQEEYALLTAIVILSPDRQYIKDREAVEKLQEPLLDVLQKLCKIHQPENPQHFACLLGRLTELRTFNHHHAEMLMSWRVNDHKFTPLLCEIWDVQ
In short: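 Antagonist mode: titrated compounds tested against chenodeoxycholic acid stimulation (normalized to 50 uM CDCA and DMSO) in GeneBLAzer HEK293T cells for 16 h. Beta-lactamase read by CCF4 fluorescence; IC50 from Hill fits.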

[3] = target: Glucocorticoid receptor (Homo sapiens) (UniProt P04150); assay: qHTS assay for small molecule agonists of glucocorticoid receptor signaling (AID 588532; active = well fitted curve in the direction sought with a large enough effect in the signal ratio, with a control signal flat; the % refers to the signal ratio); conditions: HeLa MMTV-bla, beta-lactamase ratio, agonist, 18 h; stronger effect = higher value; percent of dexamethasone control, DMSO zero
Sequence of Glucocorticoid receptor (Homo sapiens) (P04150 whole entry, looked up): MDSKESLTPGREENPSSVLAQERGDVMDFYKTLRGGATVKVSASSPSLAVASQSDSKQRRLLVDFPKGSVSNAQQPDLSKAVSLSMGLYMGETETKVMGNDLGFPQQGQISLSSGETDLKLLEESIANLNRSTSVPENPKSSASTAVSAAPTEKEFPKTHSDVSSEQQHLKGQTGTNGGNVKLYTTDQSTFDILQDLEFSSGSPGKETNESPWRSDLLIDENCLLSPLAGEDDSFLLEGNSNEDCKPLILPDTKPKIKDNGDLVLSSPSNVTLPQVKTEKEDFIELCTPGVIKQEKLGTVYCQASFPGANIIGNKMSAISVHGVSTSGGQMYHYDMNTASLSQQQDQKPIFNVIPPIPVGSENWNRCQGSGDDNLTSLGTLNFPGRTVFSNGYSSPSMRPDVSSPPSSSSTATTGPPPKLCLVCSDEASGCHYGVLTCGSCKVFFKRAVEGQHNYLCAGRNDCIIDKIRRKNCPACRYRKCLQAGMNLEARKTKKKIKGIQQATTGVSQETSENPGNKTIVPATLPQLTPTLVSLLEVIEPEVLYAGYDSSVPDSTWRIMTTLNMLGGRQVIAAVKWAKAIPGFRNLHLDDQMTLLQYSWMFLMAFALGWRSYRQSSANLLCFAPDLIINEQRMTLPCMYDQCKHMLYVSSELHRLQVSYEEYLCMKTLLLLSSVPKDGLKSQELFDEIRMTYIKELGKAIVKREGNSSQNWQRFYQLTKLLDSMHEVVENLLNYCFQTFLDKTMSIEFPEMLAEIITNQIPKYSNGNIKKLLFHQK
In short: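 Cells were plated and rested 3-5 h at 37 C, compounds were added in titration and incubated 18 h, then CCF4 substrate was loaded for 2 h at RT before reading blue/green fluorescence. EC50 came from Hill-equation fitting.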

[4] = target: Glucocorticoid receptor (Homo sapiens) (UniProt P04150); assay: qHTS assay for small molecule antagonists of glucocorticoid receptor signaling (AID 588533; active = well fitted inhibition curve with a large enough effect in the signal ratio, with a control signal flat, not every such curve was filed as active; the % refers to the signal ratio)
In short: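 Antagonist-mode qHTS: compound titrations added to GRE-bla HeLa cells, then dexamethasone 2 nM final; 18 h, 37 C. CCF4 FRET fluorescence normalized to dexamethasone and DMSO; IC50 from Hill fit.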

[5] = qHTS assay for small molecule antagonists of peroxisome proliferator-activated receptor delta signaling (AID 588535; active = well fitted inhibition curve with a large enough effect in the signal ratio, with a control signal flat, not every such curve was filed as active; the % refers to the signal ratio;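 as to max response: cells co-treated with a PPAR-delta agonist as stimulator during compound exposure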); conditions: HEK293T PPARd-UAS-bla, beta-lactamase FRET ratio, 18 h; 460 nm channel
In short: (§1)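 Fluorescence from CCF4-loaded GeneBLAzer PPAR-delta-UAS-bla HEK293T cells (2 hrs RT loading) quantified reporter inhibition after an 18 hr, 37 C compound exposure across a titration.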

[6] = target: Peroxisome proliferator-activated receptor delta (Homo sapiens) (UniProt Q03181); assay: as above
In short: as §1

[7] = target: Peroxisome proliferator-activated receptor gamma (Homo sapiens) (UniProt P37231); assay: qHTS assay for small molecule antagonists of peroxisome proliferator-activated receptor gamma signaling (AID 588537; active = well fitted inhibition curve with a large enough effect in the signal ratio, with a control signal flat, not every such curve was filed as active; the % refers to the signal ratio;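 also: reporter cells co-stimulated with 50 nM rosiglitazone agonist during compound treatment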)
Sequence of Peroxisome proliferator-activated receptor gamma (Homo sapiens) (P37231 whole entry, looked up): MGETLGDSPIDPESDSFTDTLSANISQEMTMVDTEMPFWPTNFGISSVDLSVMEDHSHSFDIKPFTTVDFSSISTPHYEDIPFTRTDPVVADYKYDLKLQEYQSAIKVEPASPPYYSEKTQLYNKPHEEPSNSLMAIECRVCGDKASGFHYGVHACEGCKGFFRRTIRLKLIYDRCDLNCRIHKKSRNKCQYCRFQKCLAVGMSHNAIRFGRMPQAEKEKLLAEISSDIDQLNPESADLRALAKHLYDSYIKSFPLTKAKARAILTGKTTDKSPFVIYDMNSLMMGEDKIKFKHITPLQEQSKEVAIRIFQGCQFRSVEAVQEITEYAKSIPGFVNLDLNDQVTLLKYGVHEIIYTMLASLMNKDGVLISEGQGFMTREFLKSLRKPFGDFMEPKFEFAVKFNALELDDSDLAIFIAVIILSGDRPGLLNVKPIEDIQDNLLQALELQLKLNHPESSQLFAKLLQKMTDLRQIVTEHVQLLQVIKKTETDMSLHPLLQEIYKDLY
In short: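 Fluorescence at 460 and 530 nm (405 nm excitation) reported beta-lactamase cleavage of CCF4 after 2 h room-temperature loading. HEK293 reporter cells in 1% charcoal/dextran-treated FBS had received compound and rosiglitazone for 16 h.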

[8] = target: Vitamin D3 receptor (Homo sapiens) (UniProt P11473); assay: qHTS assay for small molecule antagonists of vitamin D receptor signaling (AID 588541; calls by dose curve;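 also: receptor activated by calcitriol during compound treatment; series mostly up to about 77 µM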)
Sequence of Vitamin D3 receptor (Homo sapiens) (P11473 whole entry, looked up): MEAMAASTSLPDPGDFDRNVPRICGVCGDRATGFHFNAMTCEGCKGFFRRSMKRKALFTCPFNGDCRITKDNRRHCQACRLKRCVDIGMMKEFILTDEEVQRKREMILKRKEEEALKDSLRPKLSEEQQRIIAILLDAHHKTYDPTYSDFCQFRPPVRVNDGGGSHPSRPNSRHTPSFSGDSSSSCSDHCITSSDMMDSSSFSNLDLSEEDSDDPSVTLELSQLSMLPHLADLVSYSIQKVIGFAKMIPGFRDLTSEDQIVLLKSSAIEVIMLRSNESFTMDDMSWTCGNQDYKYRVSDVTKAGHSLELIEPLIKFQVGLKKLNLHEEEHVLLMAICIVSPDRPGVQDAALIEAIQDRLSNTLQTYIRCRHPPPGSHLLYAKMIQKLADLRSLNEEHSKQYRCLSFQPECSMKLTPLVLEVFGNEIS
In short: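 VDR-UAS-bla HEK293T cells in 2% charcoal-stripped FBS were stimulated with 1-alpha,25-dihydroxyvitamin D3 (3 nM final) plus compound for 16 h at 37 C. The beta-lactamase CCF4 readout was normalized to 50 nM agonist and DMSO, and Hill fits gave IC50.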

[9] = target: Vitamin D3 receptor (Homo sapiens) (UniProt P11473); assay: qHTS assay for small molecule agonists of vitamin D receptor signaling (AID 588543; calls by dose curve)
In short: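 β-lactamase reporter, VDR-UAS-bla HEK293T, agonist mode. Cells plated 5 h at 37 °C, compound titration 16 h at 37 °C, CCF4 dye 2 h RT, ratio 460/530 nm. Hill fit → EC50, efficacy vs 50 nM 1α,25-(OH)2D3.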

[10] = target: Thyroid hormone receptor beta (Homo sapiens) (UniProt P10828); assay: qHTS assay for small molecule agonists of thyroid hormone receptor beta signaling (AID 588545; calls by dose curve)
In short: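 In this cell-based screen, titrated compounds act on HEK 293 cells held in medium with 2% charcoal/dextran FBS, NEAA and pyruvate for 18 hrs at 37 C. Responses are expressed relative to T3 (10 nM) as 100% and basal DMSO as 0%.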

[11] = qHTS assay for small molecule antagonists of retinoid X receptor alpha signaling (AID 588546; active = well fitted inhibition curve with a large enough effect in the signal ratio, with a control signal flat, not every such curve was filed as active; the % refers to the signal ratio;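 also: cells stimulated with 9-cis-retinoic acid as agonist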); conditions: HEK293T RXRa-UAS-bla, beta-lactamase ratio, antagonist mode; measured here: W530 green channel, cytotoxicity proxy
In short: (§2)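 Beta-lactamase reporter inhibition, read as CCF4 fluorescence ratio (ex 405, em 460/530 nm) after 2 h at RT. HEK293T UAS-bla cells, 2500/well, were stimulated with 9-cis-RA at 500 or 100 nM final alongside test compound for 18 h at 37 C.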

[12] = target: Retinoic acid receptor RXR-alpha (Homo sapiens) (UniProt P19793); assay: as above; conditions: HEK293T RXRa-UAS-bla, beta-lactamase ratio, antagonist mode
Sequence of Retinoic acid receptor RXR-alpha (Homo sapiens) (P19793 whole entry, looked up): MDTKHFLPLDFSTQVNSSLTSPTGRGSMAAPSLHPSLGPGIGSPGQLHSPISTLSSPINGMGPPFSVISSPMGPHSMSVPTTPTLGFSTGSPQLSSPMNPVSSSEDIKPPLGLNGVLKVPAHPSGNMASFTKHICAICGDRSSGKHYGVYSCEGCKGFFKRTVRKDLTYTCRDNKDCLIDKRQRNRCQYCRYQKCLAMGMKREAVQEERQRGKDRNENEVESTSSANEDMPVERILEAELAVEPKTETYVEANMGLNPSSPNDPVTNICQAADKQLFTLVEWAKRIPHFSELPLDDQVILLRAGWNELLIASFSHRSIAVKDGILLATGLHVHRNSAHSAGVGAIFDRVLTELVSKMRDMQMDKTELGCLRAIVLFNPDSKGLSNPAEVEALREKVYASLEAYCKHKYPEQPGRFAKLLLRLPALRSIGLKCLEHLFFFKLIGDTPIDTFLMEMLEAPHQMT
In short: as §2

[13] = target: DNA dC->dU-editing enzyme APOBEC-3G (Homo sapiens) (UniProt Q9HC16); assay: qHTS for inhibitors of Vif-A3G interactions: Validation (AID 588379)
Sequence of DNA dC->dU-editing enzyme APOBEC-3G (Homo sapiens) (Q9HC16 whole entry, looked up): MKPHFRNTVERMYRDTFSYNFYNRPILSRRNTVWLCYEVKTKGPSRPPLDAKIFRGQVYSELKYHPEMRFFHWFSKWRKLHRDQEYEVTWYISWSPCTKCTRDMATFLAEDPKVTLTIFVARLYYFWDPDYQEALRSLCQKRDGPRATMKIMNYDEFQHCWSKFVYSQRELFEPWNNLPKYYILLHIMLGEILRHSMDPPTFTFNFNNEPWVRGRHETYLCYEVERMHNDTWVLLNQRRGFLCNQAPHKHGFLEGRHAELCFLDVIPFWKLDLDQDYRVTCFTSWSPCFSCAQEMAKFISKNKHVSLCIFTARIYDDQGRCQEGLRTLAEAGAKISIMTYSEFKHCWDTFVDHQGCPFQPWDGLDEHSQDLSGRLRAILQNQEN
In short: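 Yellow fluorescence (Ex 488, Em 500-530) of Vif-coexpressing HeLa A3G-eYFP cells, scanned by Acumen cytometer, reports blocked A3G degradation. Cells plated at 700/well overnight at 37 deg C before compound addition, then a further overnight compound incubation at 37 deg C.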

[14] = qHTS for Inhibitors of Cell Surface uPA Generation: Validation Assay (AID 493164);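 also: RAW 264.7 macrophage cells exposed to compound for 18 h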
In short: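 ATP-Lite luminescence read-out: ATP remains high when uPA activity-dependent LF translocation into the cytoplasm is blocked. RAW 264.7 cells, 18 h compound exposure at 37 C; 7-point titration, 2.45 nM to 38.3 uM final.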

[15] = target: Galactokinase (Homo sapiens) (UniProt P51570); assay: qHTS Validation Assay for Inhibitors of Human Galactokinase (GALK) (AID 493189)
Sequence of Galactokinase (Homo sapiens) (P51570 whole entry, looked up): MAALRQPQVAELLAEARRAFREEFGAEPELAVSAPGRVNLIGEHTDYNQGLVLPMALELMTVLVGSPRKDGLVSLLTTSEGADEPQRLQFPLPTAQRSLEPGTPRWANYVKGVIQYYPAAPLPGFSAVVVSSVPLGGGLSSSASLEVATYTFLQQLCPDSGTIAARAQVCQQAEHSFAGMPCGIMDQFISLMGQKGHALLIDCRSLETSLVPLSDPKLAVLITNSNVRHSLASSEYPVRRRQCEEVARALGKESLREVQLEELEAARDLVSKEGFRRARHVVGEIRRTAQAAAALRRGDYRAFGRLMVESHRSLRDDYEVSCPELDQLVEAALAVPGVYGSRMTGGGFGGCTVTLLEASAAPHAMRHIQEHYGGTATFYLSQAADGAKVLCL
In short: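 Luminescence from leftover ATP (Kinase-Glo Plus, 10 min) served as read-out after a 1 h room-temperature reaction of 5 nM GALK, 100 uM galactose and 35 uM ATP at pH8.0.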

[16] = Validation screen for small molecules that induce DNA re-replication in SW480 colon adenocarcinoma cells (AID 504364)
In short: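 Image-based DNA content read-out: Hoechst stain 40 min, total nuclear fluorescence intensity (ex 405 nm, em 500-530 nm) after 48 h compound exposure of 250 SW480 cells/well at 37 C, 5% CO2, versus DMSO vehicle.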

[17] = target: Peptidyl-prolyl cis-trans isomerase NIMA-interacting 1 (Homo sapiens) (UniProt Q13526); assay: qHTS Validation Assay to Find Inhibitors of Pin1 (AID 504536; active = well fitted inhibition curve with a large enough effect in the polarisation, with a control signal flat, not every such curve was filed as active; the % refers to the polarisation)
Sequence of Peptidyl-prolyl cis-trans isomerase NIMA-interacting 1 (Homo sapiens) (Q13526 whole entry, looked up): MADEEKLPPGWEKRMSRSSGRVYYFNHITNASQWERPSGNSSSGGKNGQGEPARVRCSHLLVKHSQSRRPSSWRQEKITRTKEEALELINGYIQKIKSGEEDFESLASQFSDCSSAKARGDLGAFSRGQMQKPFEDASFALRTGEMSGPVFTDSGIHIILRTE
In short: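 Fluorescence polarization competition: compounds (titration) displace HiFluor-488-labeled Pin1-1b peptide from Pin1 (0.3 uM final) in pH 7.5 HEPES buffer with DTT, 10 min at room temperature; %Activity normalized to no-enzyme wells, curves fitted.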

[18] = target: Phosphoglycerate kinase, glycosomal (Trypanosoma brucei brucei) (UniProt P07378); assay: qHTS Validation Assay to Find Inhibitors of Phosphoglycerate Kinase (AID 504547)
Sequence of Phosphoglycerate kinase, glycosomal (Trypanosoma brucei brucei) (P07378 whole entry, looked up): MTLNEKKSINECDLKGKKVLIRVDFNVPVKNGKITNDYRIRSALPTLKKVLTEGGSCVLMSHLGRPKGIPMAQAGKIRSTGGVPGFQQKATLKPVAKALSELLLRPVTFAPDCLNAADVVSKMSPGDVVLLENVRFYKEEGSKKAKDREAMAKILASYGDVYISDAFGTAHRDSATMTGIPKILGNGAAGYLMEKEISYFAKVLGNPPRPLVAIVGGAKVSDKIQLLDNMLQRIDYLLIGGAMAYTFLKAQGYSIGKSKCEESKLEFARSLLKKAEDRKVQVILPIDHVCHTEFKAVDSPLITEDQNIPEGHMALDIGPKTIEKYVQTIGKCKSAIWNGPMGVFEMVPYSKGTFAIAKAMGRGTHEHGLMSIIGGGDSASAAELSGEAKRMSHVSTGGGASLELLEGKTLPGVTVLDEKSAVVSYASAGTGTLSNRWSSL
In short: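 Compounds are pinned into the substrate/PGK mixture, and GAPDH (100nM final) is added to start the reaction by producing 1,3-BPG. After 60 minutes at room temperature, Kinase-Glo Plus is added and luminescence is measured 10 minutes later.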

[19] = qHTS for Inhibitors of ATXN expression: Validation of Cytotoxic Assay (AID 588349)
In short: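 Cytotoxicity counter-screen: ATP-based luminescent viability (CellTiter Glo) after 72 hr exposure of HEK293 cells to a compound titration at 37 degrees C.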

[20] = qHTS for Inhibitors of ATXN expression: Validation (AID 588378); also: series mostly up to about 57 µM; nearly all actives have a fitted effect of over 75% in size
In short: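 Cells: HEK293-ATXN2-FFLuc, phenol-red free DMEM, 2 h attachment. Compound pin-transfer, 24 h, 37 degrees C, 5% CO2. CellTiter-Fluor 30 min, Ex405/Em525; Bright-Glo 5 min, luminescence 2 s exposure.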

Compound: COc1cc(C(=O)NS(=O)(=O)c2ccccc2C)ccc1Cc1cn(C)c2ccc(NC(=O)OC3CCCC3)cc12
- Potency [1]: 35.5 µM (active)

Compound: CC[C@@]1(O)C(=O)OCc2c1cc1n(c2=O)Cc2cc3cc(O)ccc3nc2-1
- Potency [1]: inactive

Compound: CC1(C)O[C@@H]2C[C@@H]3[C@H]4C[C@@H](F)C5=CC(=O)C=C[C@]5(C)[C@@]4(F)[C@@H](O)C[C@]3(C)[C@]2(C(=O)CO)O1
- Potency [1]: inactive

Compound: Nc1ccn([C@@H]2O[C@H](CO)[C@H](O)C2(F)F)c(=O)n1
- Potency [1]: inactive

Compound: O=C(O)CCCc1c[nH]c2ccccc12
- outcome [2]: inactive
- activation [3]: -4.22% (inactive)
- outcome [4]: inactive
- max response [5]: 35.4%
- outcome [6]: inactive
- outcome [7]: inactive
- outcome [8]: inactive
- outcome [9]: inactive
- outcome [10]: inactive
- max response [11]: 7.98%
- max response [12]: 6.54% (inactive)

Compound: COC(=O)C1=C(C)NC(C)=C(C(=O)OCCN2CCN(C(c3ccccc3)c3ccccc3)CC2)C1c1cccc([N+](=O)[O-])c1 (configuration not stated)
- Potency [1]: inactive

Compound: Nc1ccc(S(=O)(=O)Nc2ncccn2)cc1
- Potency [1]: inactive

Compound: O=c1[nH]c(=O)n(C2CCCO2)cc1F (configuration not stated)
- Potency [1]: inactive

Compound: O=C(O)CO.[NH2-].[NH2-].[Pt+2]
- Potency [1]: inactive

Compound: COc1c(N2C[C@@H]3CCCN[C@H]3C2)c(F)cc2c(=O)c(C(=O)O)cn(C3CC3)c12
- Potency [1]: inactive

Compound: COC(=O)C[C@](O)(CCCC(C)(C)O)C(=O)O[C@@H]1C(OC)=C[C@]23CCCN2CCc2cc4c(cc2[C@H]13)OCO4
- Potency [1]: inactive
- outcome [13]: inactive

Compound: C[C@H]1C[C@@H]2[C@@H]([C@@H](O)C[C@@]3(C)[C@H]2CC[C@]3(O)C(=O)CO)[C@@]2(C)C=CC(=O)C=C12
- Potency [1]: inactive

Compound: CC=CC1=C(C(=O)O)N2C(=O)[C@H](NC(=O)[C@H](N)c3ccc(O)cc3)[C@@H]2SC1
- Potency [1]: inactive

Compound: O=c1c2ccccc2nc2n1CCc1c-2[nH]c2ccccc12
- outcome [14]: inactive
- outcome [15]: inactive
- outcome [16]: inactive
- outcome [17]: inactive
- outcome [18]: inactive
- Potency [1]: inactive
- outcome [19]: inactive
- outcome [20]: inactive
